Source: PubChem BioAssay (The Scripps Research Institute Molecular Screening Center)
Shown are actives, neighbours in structure and some others; about 4.1% of the full set was active somewhere.
hgDAF12 agonist: hgDAF-12 agonism, primary luciferase screen | HEK293 GAL4-hgDAF12 UAS-luciferase reporter, agonist luminescence; normalized to butyrate control | activation, % at 6.8 µM | 370,000 tested, 1.8% active | AID 687014;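 active = activation above a cutoff set at the mean of all screened compounds plus 3 SD, cut at about 10% in these data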;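 note: 0% = DMSO wells and 100% = sodium butyrate wells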
DAX1 inh-1: NR0B1 (DAX1) inhibition; inhibition, % at 6.75 µM; HEK293 Gal4-DAX1 luciferase reporter, luminescence; 340,000 tested, 0.99% active; AID 504766; P51843;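 active = inhibition above the mean over all tested compounds plus 3 SD, cut at about 4.2% in these data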;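 note: 0% = DAX1-transfected cells with DMSO and 100% = empty-vector control cells with DMSO; inhibition shows as a rise in luminescence from relieved DAX1 repression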
Target sequence (P51843 207-470 limits assumed): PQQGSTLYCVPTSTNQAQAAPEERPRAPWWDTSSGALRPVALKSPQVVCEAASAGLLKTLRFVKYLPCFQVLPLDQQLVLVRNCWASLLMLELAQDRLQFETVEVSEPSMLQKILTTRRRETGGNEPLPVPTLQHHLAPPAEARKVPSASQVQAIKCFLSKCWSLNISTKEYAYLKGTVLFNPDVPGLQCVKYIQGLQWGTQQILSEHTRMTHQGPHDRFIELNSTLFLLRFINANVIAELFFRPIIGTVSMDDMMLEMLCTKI
ssDAF-12 act: activators of S. stercoralis DAF-12 nuclear receptor; HEK293 ssDAF-12/GRIP1 lit1-tk-luc reporter, luminescence; % of 3 µM dafachronic acid response; activation, % at 6.8 µM; 370,000 tested, 1% active; AID 652126;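 active = activation above the mean over all tested compounds plus 3 SD, cut at about 0.9% in these data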;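 note: 0% = DMSO-only wells and 100% = 3 µM delta7-dafachronic acid wells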
DAX1 inh-2: inhibitors of DAX1 repression of SF-1 activated StAR promoter; HEK293T StAR-luciferase reporter, SF-1/DAX-1 repression relief; inhibition, % at 6.8 µM; 370,000 tested, 1.1% active; AID 652010;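 active = inhibition above the mean over all tested compounds plus 3 SD, cut at about 3.6% in these data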;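 note: 0% = DAX-1 cells with DMSO and 100% = cells lacking DAX-1 with DMSO; higher inhibition means more luminescence from relief of DAX-1 repression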
hcDAF-12 act: activators of H. contortus DAF-12 nuclear receptor; HEK293 hcDAF-12 lit1-tk-luc reporter, luminescence; 0% DMSO, 100% Δ7-dafachronic acid; activation, % at 6.8 µM; 370,000 tested, 1.4% active; AID 652067;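 active = activation above the mean of all tested compounds plus 3 SD, cut at about 5.5% in these data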;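 note: 100% = response to 3 µM Δ7-dafachronic acid high control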
LXR ag: activates human LXR-beta, counter-screen for hcDAF-12 agonists | shares compounds with hcDAF-12 act | HEK293 Gal4-LXR tk-luc reporter, luminescence, 24 h; normalized: DMSO 0%, positive control 100% | activation, % at 6.8 µM | 3,400 tested, under 10 active;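 active = mean percent activation of the reporter above a cutoff set as the average over tested compounds plus their standard deviation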
hcDAF12 conf: confirmation of H. contortus DAF-12 agonists. shares compounds with hcDAF-12 act. HEK293 hcDAF-12 lit1-tk-luc reporter, luminescence; % of Δ7-dafachronic acid response. activation, % at 6.8 µM. 3,400 tested, 61% active. AID 743032;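 active = mean activation across triplicate tests above the threshold derived from the earlier primary screen, cut at about 5.5% in these data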;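 note: 0% = DMSO only wells and 100% = 3 µM Δ7-dafachronic acid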
* hit, by the source's call; . = no result given.

SMILES | hgDAF12 agonist | DAX1 inh-1 | ssDAF-12 act | DAX1 inh-2 | hcDAF-12 act | LXR ag | hcDAF12 conf
N#C/C(=C\c1c(Cl)cccc1Cl)c1nc2ccccc2o1 | 1 | 0 | -1 | -1 | 6.6* | 0 | 0
COc1ccc(Cl)cc1-c1nc(-c2ccc(Br)o2)no1 | 4 | 0 | 1 | 0 | 8.2* | 0 | 8.8*
COc1ccc(-c2nc3c4ccccc4ccn3c2CN2CCCCC2)cc1 | 4 | 2 | -1 | 0 | 7.0* | 0 | 1
O=C(O)c1cc(-c2c[nH]c3ccccc23)nc2ccc3ccccc3c12 | 4 | 0 | 0 | 0 | 9.1* | 0 | 5.8*
O=C(NCc1ccccc1)C(c1cc2ccccc2o1)n1c(=O)c(-c2ccco2)nc2ccccc21 (stereo unspecified) | 11* | . | 2.5* | 3.9* | 9.6* | 1 | 11*
COc1ccc(NC(=O)COC(=O)c2ccc3ccccc3n2)cc1 | 2 | 0 | 1 | 1 | 3 | . | .
COc1ccc(/C=C/C(=O)C2C(=O)C=C(C)OC2=O)cc1O (stereo unspecified) | 6 | 1 | 1.6* | 0 | 13* | 0 | 3
COc1cccc(/C=N/Nc2ccccc2C(=O)O)c1O | 9 | 5.0* | 1.4* | 3 | 7.8* | 1 | 11*
COc1ccc(OCc2cc(C(=O)N3CCCC(O)C3)no2)c2ccccc12 (stereo unspecified) | 11* | 3 | 1.2* | 3 | 7.0* | 1 | 9.2*
Cc1nnc(NC(=O)c2ccc3ccccc3n2)s1 | 5 | 2 | 0 | 4.3* | 7.6* | 1 | 9.1*
O=C(CSc1ccccn1)Nc1ccc2c(c1)C(=O)c1ccccc1C2=O | 9 | 0 | 0 | -1 | 6.8* | 1 | 5
COc1ccc(/C=C/C(=O)Nc2cc(C)nn2-c2nc3ccccc3[nH]2)cc1 | 1 | 0 | -1 | 0 | -3 | . | .
CCc1ccc(C2c3[nH]c4ccccc4c3CCN2C(=O)c2ccc(=O)n(C)n2)cc1 (stereo unspecified) | 2 | 0 | 0 | 0 | 1 | . | .
Cc1cc(C)c2oc(-c3ccc(C)c(NC(=S)NC(=O)c4cccs4)c3)nc2c1 | 7 | 4 | 1 | 0 | 7.7* | 0 | 4
FC(F)(F)c1ccccc1Cn1ccc2ccc(-c3ccc4ccn(Cc5ccccc5C(F)(F)F)c4c3)cc21 | -2 | . | -1 | -1 | 1 | . | .
COc1cc(-c2csc(N3CCC(C(N)=O)CC3)n2)cc(OC)c1OC | 0 | . | -1 | . | -1 | . | .
CN=C1S/C(=C/c2cc(C)n(-c3ccc(Cl)cc3F)c2C)C(=O)N1C | 10 | . | -2 | . | -1 | . | .
Cc1cc(SCc2cccc(C(F)(F)F)c2)nc(=O)[nH]1 | . | 0 | . | . | . | . | .
COc1ccc(COc2cccc(C=O)c2)cc1 | 10 | -2 | 0 | 1 | 2 | . | .
O=C1Nc2ccccc2/C1=C/c1cccnc1 | 9 | -1 | -2 | -1 | -2 | . | .
CC1CCCC(=NNc2ccc3ccccc3n2)C1 (stereo unspecified) | 3 | 3 | 0 | 1 | 6.7* | 0 | 3
CCCCCCSc1ccc(-c2nc3ccccn3c2NCCCC)cc1 | 3 | 0 | -1 | 0 | -2 | . | .
CN(C)Cc1c(C(=O)Nc2ccccc2)[nH]c2ccccc12 | 9 | 1 | 1 | 2 | 7.1* | 0 | 1
Cc1occc1C(=O)N/N=C/c1ccc(N(C)C)cc1 | 9 | -2 | 0 | 3 | 7.3* | 1 | 7.2*
Cc1nc2c(OCCOc3ccc(F)cc3)cccn2c1N(C)C(=O)CCC1CCCC1 | -2 | . | -2 | 0 | 1 | . | .
COc1ccccc1-c1noc2c1C(=O)N(Cc1cn(C3CCCC3)nn1)CC2 | 0 | . | -1 | 0 | 0 | . | .
